Data as given in PubChem BioAssay.
Values without a mark were called inactive. The rule behind the calls is not given here.

What follows are molecules tested on Aerobactin synthetase IucA (Klebsiella pneumoniae, hypervirulent) (assay: biochemical IucA inhibition screen of LOPAC library by absorbance (AID 1346212;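 note: 100% = no compound wells and 0% = no enzyme wells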)). Details: IucA enzyme assay, absorbance (OD) readout; active compounds read low;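 tested at 8 µM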.

Structure (SMILES)	remaining activity [%]
Cn1c(=O)c2[nH]c(-c3ccccc3)nc2n(C)c1=O	124
N[C@@H](Cc1c[nH]c2ccc(O)cc12)C(=O)O	99.1
OC1(c2ccc(Cl)cc2)CCN(Cc2c[nH]c3ccccc23)CC1	112
CC(N)(Cc1ccc(O)cc1)C(=O)O (stereo unspecified)	106
O=C(O)c1cc(=O)cc(C(=O)O)[nH]1	122
COc1ccccc1N1CCN(CC(O)COc2cccc3ccccc23)CC1 (stereo unspecified)	96.1
CN1Cc2sccc2C(c2ccc(O)c(O)c2)C1 (stereo unspecified)	120
CC[C@H](C)C(=O)O[C@H]1CCC=C2C=C[C@H](C)[C@H](CC[C@@H]3C[C@@H](O)CC(=O)O3)[C@H]21	118
NC(=O)c1ccccc1	109
CC[N+](CC)(CC)CC(=O)Nc1c(C)cccc1C	113
Nc1ncnc2c1c(-c1ccc(Oc3ccccc3)cc1)cn2C1CCCC1	122
